According to PubChem BioAssay AID1626 (SRMLSC, 2009):
Out of some 220,000 compounds screened, about 2,000 (0.91%) were called active. About 2% were inconclusive and are not listed. No stated cut-off is given here; in the data, inconclusive means inhibition above about 80% without an active follow-up result; inactive means below that; test concentration not stated here. Only a sample is shown. Potency and affinity values are given separately.

assay: M. tuberculosis H37Rv growth inhibitors, H37Rv strain (AID 1626); conditions: stronger effect = higher value, concentration not given here;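 further: bacteria incubated seven days before Alamar blue readout; 0% = bacteria only wells and 100% = bacteria with antibiotic wells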

Row | SMILES | inhibition
1 | CCN(CC)S(=O)(=O)c1cccc(C(=O)N/N=C2\CCCC(=O)C2)c1 | -9.95% (inactive)
2 | CCNc1nc(SCCOc2ccc(Br)cc2)nc(N(C)C)n1 | -0.8% (inactive)
3 | Cc1nn(C)c(C)c1S(=O)(=O)N1CCC(C(=O)NCCC2=CCCCC2)CC1 | -9.44% (inactive)
4 | Cc1ccc(C)c(-c2cc(C(=O)Nc3cccc(C(=O)O)c3)c3ccccc3n2)c1 | 2.58% (inactive)
5 | COc1ccc(/C=C/C2=NN(Cc3ccccc3)C(=O)CC2)cc1 | -0.13% (inactive)
6 | Cc1cc(N2CCN(C)CC2)nc(-c2ccccc2O)n1 | -1.49% (inactive)
7 | CCC(=O)Nc1ccc(-c2nnc(-c3ccccc3)o2)cc1 | 5.07% (inactive)
8 | COc1ccc(-c2nc3ccccc3c(=O)o2)cc1OC | 12.4% (inactive)
9 | O=C(Nc1ccc(-c2nc3cc(Cl)ccc3c(=O)o2)cc1)c1ccco1 | 9.67% (inactive)
10 | Cc1cccc(OCC(=O)Nc2cccc(-c3nnc(-c4ccccc4)o3)c2)c1C | 3.74% (inactive)
11 | O=C(Nc1ccc2nc(-c3ccccc3)oc2c1)c1ccco1 | -2.22% (inactive)
12 | CC(C)C(=O)Nc1cccc(-c2nc3ccccc3c(=O)o2)c1 | 0.23% (inactive)
13 | CCOc1ccc(-c2nc3ccccc3c(=O)o2)cc1 | 3.93% (inactive)
14 | O=C(COc1ccccc1)Nc1cccc(-c2nnc(-c3ccccc3)o2)c1 | 14.9% (inactive)
15 | O=C1CC(c2ccc(Br)cc2)NC(c2ccc(Br)cc2)C1c1ccccc1 (stereo not given) | 15.2% (inactive)
16 | Nc1cc(-c2ccccc2)nn1S(=O)(=O)c1ccc(Br)cc1 | 12.3% (inactive)
17 | COc1cc(SC)ccc1C(=O)Nc1ccc(C)cc1C | 2.28% (inactive)
18 | Cc1onc(-c2ccccc2)c1C(=O)N1CCN(C)CC1 | -7.83% (inactive)
19 | Cc1cc(C(=O)N/N=C2\CC(=O)c3ccccc32)c(C)n1-c1ccccc1 | -0.53% (inactive)
20 | COc1ccc(/C=N/NC(=O)CC2N=C(Cc3ccccc3)NNC2=O)cc1OC (stereo not given) | -1.24% (inactive)
21 | O=C(Oc1c(Cl)cc(Cl)c2ccccc12)N1CCCCC1 | 11.7% (inactive)
22 | NC(=O)CCC(NC(=O)c1ccc(Cl)cc1)C(=O)O (stereo not given) | 2.33% (inactive)

Row | SMILES | inhibition
23 | COc1ccc(NC(=O)CCN2C(=O)[C@@H]3[C@H](C2=O)[C@H]2C=C[C@@H]3C2)cc1 | -1.56% (inactive)
24 | CCCC(=O)Nc1cccc(-c2nc3ccccc3o2)c1 | 5.23% (inactive)
25 | CC(C)(C)C(=O)Nc1cccc(-c2nc3ccccc3c(=O)o2)c1 | 70.7% (inactive)
26 | O=C(Nc1ccc(-c2nc3ccccc3o2)cc1)c1ccc(N2C(=O)C3C4C=CC(C4)C3C2=O)cc1 (stereo not given) | 3.15% (inactive)
27 | CC(=O)Nc1cccc(-c2nc3ccccc3c(=O)o2)c1 | 9.37% (inactive)
28 | O=C1C2C3C=CC(C3)C2C(=O)N1c1ccc(-c2nc3ccccc3o2)cc1 (stereo not given) | 0.58% (inactive)
29 | COc1ccc(-c2nc3ccccc3c(=O)o2)cc1 | 11.6% (inactive)
30 | COc1ccc(C2C(Oc3ccccc3)C(=O)N2c2ccc(C)c(C)c2)cc1OC (stereo not given) | 4.9% (inactive)
31 | Fc1ccc(CNC(=S)NC2CCCC2)cc1 | 2.21% (inactive)
32 | CCc1cc(C(=O)OC)c(NC(=O)CC2SC(N)=NC2=O)s1 (stereo not given) | 3.51% (inactive)
33 | CC(=O)N1CCN(c2ccc(N=Cc3c(O)n(-c4ccc(Cl)cc4)c(=O)[nH]c3=O)cc2)CC1 | -7.57% (inactive)
34 | COc1ccccc1CCc1nnc(CCC(=O)NC(C)Cc2cccc(C)n2)o1 (stereo not given) | -7.73% (inactive)
35 | COc1ccc(/C=C2\SC(=N)N(c3ccc(F)cc3)C2=O)cc1OC | -3.05% (inactive)
36 | COc1cc(/C=C2\SC(=N)N(c3ccc(F)cc3)C2=O)ccc1O | 7.97% (inactive)
37 | CCOc1cc(/C=C2\SC(=N)N(c3nonc3N)C2=O)ccc1OCC(N)=O | 4% (inactive)
38 | CCOc1cc(/C=C2\SC(=N)N(c3nonc3N)C2=O)ccc1OCCN1CCOCC1 | 4.53% (inactive)
39 | CCN1C(c2ccccc2)=C(c2ccccc2)S/C1=C\C=C1/SC(=S)N(C)C1=O | 3.07% (inactive)
40 | Cc1cccnc1-n1c(CN2C(=O)c3ccccc3C2=O)nc2ccccc2c1=O | -3.32% (inactive)
41 | CCOC(=O)c1c(CSC(=N)N)n(C)c2cc(Br)c(OC(C)=O)cc12 | 1.34% (inactive)
42 | CCOC(=O)c1c(CSC(=N)N)n(-c2ccccc2)c2cc(Br)c(OC(C)=O)cc12 | -0.53% (inactive)
43 | O=C(CN=C1NS(=O)(=O)c2ccccc21)OCC(=O)c1cc(F)ccc1F | -7.99% (inactive)
44 | c1csc(Cc2nn3c(-c4ccncc4)nnc3s2)c1 | -11.8% (inactive)

Row | SMILES | inhibition
45 | c1coc(-c2nnc3sc(Cc4cccs4)nn23)c1 | -0.74% (inactive)
46 | C1CCC(c2nn3c(-c4n[nH]c5c4CCC5)nnc3s2)CC1 | 9.35% (inactive)
47 | c1ccc(OCc2nn3c(-c4ccccn4)nnc3s2)cc1 | -10.6% (inactive)
48 | c1ccc(OCc2nn3c(-c4ccncc4)nnc3s2)cc1 | -8.19% (inactive)
49 | c1ccc(-c2nnc3sc(Cc4cccs4)nn23)cc1 | 15.9% (inactive)
50 | Clc1ccccc1-c1nnc2sc(CCc3ccccc3)nn12 | 5.64% (inactive)
51 | c1ccc(CCc2nn3c(-c4ccncc4)nnc3s2)cc1 | -0.85% (inactive)
52 | O=C(OCc1nc2ccccc2s1)c1cnccn1 | -4.85% (inactive)
53 | O=C(c1ccc(=O)[nH]n1)N1CCc2ccccc2C1 | 5.26% (inactive)
54 | COC(=O)CCSCC(=O)Nc1nnc(C)s1 | -2.82% (inactive)
55 | CCN(CC)C(=O)CSc1nnc(-c2ccc(F)cc2)n1N | 3.27% (inactive)
56 | CC(=O)Oc1ccc(C(=O)Nc2cccc(C(=O)c3cccc(NC(=O)c4ccc(OC(C)=O)cc4)c3)c2)cc1 | 74.4% (inactive)
57 | COC1=CC(=O)CC(C)C12Oc1cc(OC)cc(OC)c1C2=O (stereo not given) | -7.12% (inactive)
58 | COCCNC(=O)/C(C#N)=C\c1ccc(CNS(=O)(=O)c2ccccc2)o1 | -0.59% (inactive)
59 | O=C1c2ccccc2C(O)(c2ncc[nH]2)N1CCc1ccccc1 (stereo not given) | -2.48% (inactive)
60 | Clc1nc(NCc2ccco2)nc(N2CCCCC2)n1 | 5.51% (inactive)
61 | c1ccc(CNc2nc(NCc3ccco3)nc(N3CCOCC3)n2)cc1 | 10.6% (inactive)
62 | OCCN1CCN(c2nc(NCc3ccco3)c3ccccc3n2)CC1 | -2.39% (inactive)
63 | OCCNc1nc(N2CCN(Cc3ccccc3)CC2)nc2ccccc12 | -8.82% (inactive)
64 | c1ccc2c(NCC3CCCO3)nc(N3CCCCC3)nc2c1 (stereo not given) | 1.41% (inactive)
65 | COc1ccccc1Nc1nc(NCc2ccco2)c2ccccc2n1 | 83.7% (inactive)
